Bioassay records as filed in PubChem.
Exocytosis inh – lytic granule exocytosis inhibition. inhibition, % at 10 µM. AID 651702. TALL-104 LAMP-1 surface exposure, flow cytometry; cells stimulated with thapsigargin and PMA. 360,000 tested, 0.66% active;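 active = inhibition above about 55%, limit read from the data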
NadD inh – inhibitors of Staphylococcus aureus NadD | purified NadD enzyme, colorimetric absorbance read-out | inhibition, % at 20 µM | 360,000 tested, 0.78% active | AID 602399; in the data active = inhibition above about 26%
GRK2 aptamer HTS – inhibitors of human GRK2 displacing RNA aptamer. P25098. bead flow cytometry, FAM-aptamer displacement from GRK2. inhibition of aptamer binding, % at 10 µM. 330,000 tested, 0.59% active;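 active = inhibition of aptamer binding above 40%, roughly 3 SD of noise, on plates passing a quality check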;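 also: median bead fluorescence of bound FAM aptamer so fluorescent compounds give negative values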
PP1 counter – counter-screen for PP5 inhibitors: inhibitors of human PP1-alpha; purified PP1alpha, OMFP fluorescence; inhibition, % at 6.7 µM; 320,000 tested, 0.9% active;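 active = inhibition above the mean inhibition of all tested compounds plus 3 SD, computed separately for each screening campaign, cut at about 15% in these data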
B2AR ag – activates human beta-2 adrenergic receptor causing internalization. P07550. Am2.2-beta2AR cells, FAP receptor internalization, flow cytometry. response, % (no concentration beside the values). 340,000 tested, 0.43% active;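 active = response above a set limit, near 3 SD of response in nonfluorescent compounds, cut at about 42% in these data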
Target sequence (P07550 whole entry, looked up): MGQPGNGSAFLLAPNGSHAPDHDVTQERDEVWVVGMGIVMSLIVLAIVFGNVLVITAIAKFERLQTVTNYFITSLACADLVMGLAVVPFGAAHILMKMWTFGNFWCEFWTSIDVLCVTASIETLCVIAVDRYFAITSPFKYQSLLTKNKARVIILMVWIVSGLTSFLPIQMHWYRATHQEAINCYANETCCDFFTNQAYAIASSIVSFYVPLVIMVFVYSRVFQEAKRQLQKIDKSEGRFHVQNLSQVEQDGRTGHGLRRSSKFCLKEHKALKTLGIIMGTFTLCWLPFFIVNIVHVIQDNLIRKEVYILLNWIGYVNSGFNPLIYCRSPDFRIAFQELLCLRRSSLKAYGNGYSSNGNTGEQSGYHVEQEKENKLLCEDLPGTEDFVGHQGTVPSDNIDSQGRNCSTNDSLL
GRK2 CP1 – human GRK2 inhibition confirmation, cherry pick 1 | bead-bound GRK2, FAM-aptamer displacement, flow cytometry | AID 504451 | aptamer displacement, % at 10 µM | 2,000 tested, 4% active | shares compounds with GRK2 aptamer HTS;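 active = aptamer displacement above 40%, near three times the noise of non-fluorescent compounds, on plates passing quality checks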;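 also: negative values mostly reflect intrinsic compound fluorescence rather than true enhancement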
FAM quench CP1 – aptamer fluorescence quenching in GRK2 counter-screen; 2,000 tested, under 10 active; Carboxyfluorescein RNA aptamer on beads, flow cytometry quenching; active compounds read low; shares compounds with GRK2 aptamer HTS; fluorescence response (% of DMSO), % at 10 µM;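 active = compounds that quench the bead-bound fluorescent RNA probe, cutting fluorescence to under half of the solvent control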;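 also: counterscreen run without GRK2 so only probe quenching by compound is measured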
GRK2 CP2 – confirmation of human GRK2 inhibitors binding RNA aptamer site; shares compounds with GRK2 aptamer HTS; bead-bound GRK2, FAM-aptamer displacement, flow cytometry; inhibition of aptamer binding, % at 10 µM; 360 tested, under 10 active; AID 504782;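 active = inhibition of aptamer binding above 40%, about triple the noise seen with nonglowing compounds, on plates passing quality control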;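 also: negative values mostly come from compounds that fluoresce themselves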
FAM quench SP – quenches fluorescent RNA aptamer, GRK2 hit artifact; shares compounds with GRK2 aptamer HTS; carboxyfluorescein RNA aptamer beads, flow cytometry quenching; active compounds read low; fluorescence response vs DMSO, % at 10 µM; 360 tested, under 10 active; AID 588494;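 active = response vs DMSO under 50%, meaning signal dropped by over half, treated as fluorescence quencher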;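 also: labelled aptamer on streptavidin beads without GRK2 as a quench counter-screen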
Hits are given with their value; - = inactive; . = no result given. Rows were chosen to be rich in hits. Some 2.9% of all compounds tested hit in one or more screens of this group.

SMILES	Exocytosis inh	NadD inh	GRK2 aptamer HTS	PP1 counter	B2AR ag	GRK2 CP1	FAM quench CP1	others
O=C(c1cc(=O)[nH]c2ccccc12)N1CC=C(c2ccccc2)CC1	-	-	-	-	-	.	.
O=C(O)CNS(=O)(=O)c1ccc2c3c(cccc13)C(=O)N2	-	-	78.0	.	-	-	-
Cc1cc2cc(CN3C(=O)c4ccccc4C3=O)ccc2n1C	-	-	46.0	-	-	-	-
O=C(Cn1nnc2ccccc21)NNC(=S)NC1CCCCC1	-	-	-	-	-	.	.
O=C(CN1CCCc2ccccc21)NC(=O)NCc1ccco1	-	-	-	-	-	.	.
CCC(C)c1ccc(NC(=S)N2CCN(C(=O)C3CCCO3)CC2)cc1 (centres undefined)	-	-	74.0	-	-	.	.	GRK2 CP2=-;FAM quench SP=-
CNC[C@@H]1Oc2ccc(NC(=O)Nc3cccc4ccccc34)cc2C(=O)N([C@@H](C)CO)C[C@@H]1C	.	.	-	.	.	.	.
CCN(CC)C(=O)c1sc(NC(=O)C(Sc2ccccc2)c2ccccc2)c(C(=O)OC(C)C)c1C (centres undefined)	-	-	-	-	-	.	.
Cc1cc(O)ccc1Nc1cc(-c2cccc(N)c2)ncn1	-	-	.	.	.	.	.
O=C(NCCN1CCC(n2c(=O)[nH]c3ccccc32)CC1)N1c2ccccc2Sc2ccccc21	-	-	.	.	.	.	.
CCCCNC(=O)CSc1nc2c(sc(=S)n2-c2cc(Cl)ccc2OC)c(=O)[nH]1	-	-	-	-	-	.	.
O=C(CN(Cc1ccccc1)S(=O)(=O)c1ccc(S(=O)(=O)N2CCOCC2)cc1)Nc1ccccc1	-	-	52.0	-	-	-	-
CC(CNC(=O)c1ccc2c(c1)OCO2)c1ccc([N+](=O)[O-])cc1 (centres undefined)	-	-	67	-	-	-	-
CCOc1ccc(S(=O)(=O)Nc2ccc(Cl)cn2)c(C)c1C	-	-	-	-	-	.	.
Cc1nc2ccccc2n1CC(=O)c1ccc(O)c(O)c1	-	-	-	-	-	.	.
OC(CNCc1ccc(-c2ccccc2)cc1)c1ccccc1 (centres undefined)	-	-	-	-	-	.	.
COc1ccccc1N(C1=NCCCS1)S(=O)(=O)c1ccc(C(C)(C)C)cc1	-	-	-	-	-	.	.
O=C(NCC1CCCN(C(=O)NCc2ccccc2)C1)c1ccc2c(c1)OCO2 (centres undefined)	-	-	-	-	-	-	-
COC(=O)C1=C(C)NC(=S)N(C(C)=O)C1c1ccc(OC)c(OC)c1 (centres undefined)	-	-	-	-	-	.	.
Cc1ccc(N2C(=O)N(CC(=O)Nc3ccc([N+](=O)[O-])cc3)C(=O)C2C)cc1 (centres undefined)	-	-	100.0	-	-	.	.	GRK2 CP2=-;FAM quench SP=-
O=C(NNc1ccccc1C(F)(F)F)c1sccc1Br	-	-	99.0	-	-	-	-
COc1ccc2c(c1)[nH]c1c(=O)n(CCCn3ccnc3)cnc12	-	-	-	-	-	.	.
CCOc1ccc(C(C)NC(=O)C2CCC2)cc1 (centres undefined)	-	-	100	-	-	.	.	GRK2 CP2=-;FAM quench SP=-
O=C(Nc1ccc2c(c1)OCO2)N1CCN(Cc2ccco2)CC1	-	-	-	-	-	.	.
CCC[C@H]1CN(c2ccc(OC)cc2)C(=O)[C@@H]1CC(=O)NC	-	-	.	.	.	.	.
SMILES	Exocytosis inh	NadD inh	GRK2 aptamer HTS	PP1 counter	B2AR ag	GRK2 CP1	FAM quench CP1	others
Cc1ccc(N2C(=O)N(CC(=O)Nc3ccc(F)c(F)c3)C(=O)C2C)cc1 (centres undefined)	-	-	100.0	-	-	-	-
COc1ccc(-c2cn3c(C)c(C(=O)N4CCCc5ccccc54)sc3n2)cc1	-	-	81	-	-	-	-
Cn1c(=O)[nH]c(=O)c2c1nc(Br)n2CC(O)COc1ccccc1 (centres undefined)	-	-	75	-	-	-	-
COCCCn1c(SCC(=O)N(C)C)nnc1-c1ccccc1	-	-	99	-	-	-	-
Cc1ccc2nc(SCC(=O)Nc3ccc4c(c3)OCCO4)[nH]c2c1	-	-	-	-	-	.	.	GRK2 CP2=-;FAM quench SP=-
Cc1cccc(Cn2c(=O)oc3ccc(C)cc32)c1	-	-	68.0	-	-	-	-
